Usually AC50 stands for the concentration giving half of the maximal activity seen.

Results on nine compounds are retold here after PubChem BioAssay (EPA / NIEHS).

Test [1] deals with Aryl hydrocarbon receptor (Homo sapiens) (UniProt P35869). In words: ATG_Ahr_CIS: Attagene CIS-FACTORIAL HepG2 Assay for human Aryl Hydrocarbon Receptor (Ahr) (AID 2282930; active = hit-call score of the fitted dose curve at least 0.9, where 1 is the maximum; inactive = score below 0.9). Conditions: HepG2 AhR cis-factorial reporter transcription; actives raise or lower the signal. The essentials:
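Following 24 h of chemical dosing, transfected HepG2 liver cells with cis-driven reporter units were lysed for RNA; reporter mRNA was quantified via RT-PCR and capillary electrophoresis, and responses fitted bidirectionally from DMSO.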

Test [2] can be described thus: ATG_AP_1_CIS: Attagene CIS-FACTORIAL HepG2 Assay for human Activator Protein 1 (AP-1) (AID 2282931; active = hit-call score of the fitted dose curve at least 0.9, where 1 is the maximum; inactive = score below 0.9). The following applies: HepG2 Attagene cis-factorial AP-1 reporter mRNA; actives raise or lower the signal. The essentials:
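We transfected HepG2 cells transiently with a set of cis-regulated reporter transcription units, dosed them for 24 h, and quantified reporter mRNA via RT-PCR and capillary electrophoresis, scoring gain or loss of signal relative to DMSO.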

A short description of test [3]: ATG_E_Box_CIS: Attagene CIS-FACTORIAL HepG2 Assay for human Enhancer Box (E-box) (AID 2282936; active = hit-call score of the fitted dose curve at least 0.9, where 1 is the maximum; inactive = score below 0.9). Conditions: HepG2 E-box cis-reporter transcription, actives raise or lower the signal. In outline:
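Endogenous transcription factor activity was sensed in human HepG2 liver cells through transfected cis-promoter reporter units. After 24 h of dosing, total RNA was reverse-transcribed and reporter cDNA resolved by capillary electrophoresis.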

The nature of test [4]: ATG_GRE_CIS: Attagene CIS-FACTORIAL HepG2 Assay for human Glucocorticoid Response Elements (GRE) (AID 2282947; active = hit-call score of the fitted dose curve at least 0.9, where 1 is the maximum; inactive = score below 0.9). Conditions: HepG2 GRE cis-reporter, Attagene multiplex mRNA; actives raise or lower the signal. In outline:
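Cells (HepG2) bearing transfected cis-promoter reporter transcription units were treated with chemical for 24 hours. Reporter mRNA was measured via RT-PCR with capillary electrophoresis, and activity was fitted in both directions relative to DMSO.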

Test [5] deals with Hypoxia-inducible factor 1-alpha (Homo sapiens) (UniProt Q16665). Nature of the test: ATG_HIF1a_CIS: Attagene CIS-FACTORIAL HepG2 Assay for human Hypoxia Inducible Factor 1 (HIF1A) (AID 2282951; active = hit-call score of the fitted dose curve at least 0.9, where 1 is the maximum; inactive = score below 0.9). Conditions: HepG2 Attagene cis-factorial HIF1a reporter transcription; actives raise or lower the signal. The essentials: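 Cis-element reporter constructs were transiently transfected into HepG2 cells, which were treated for 24 h; reporter RNA was reverse-transcribed, amplified, labelled and resolved by capillary electrophoresis.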
Chain of Hypoxia-inducible factor 1-alpha (Homo sapiens) (Q16665 whole entry, looked up): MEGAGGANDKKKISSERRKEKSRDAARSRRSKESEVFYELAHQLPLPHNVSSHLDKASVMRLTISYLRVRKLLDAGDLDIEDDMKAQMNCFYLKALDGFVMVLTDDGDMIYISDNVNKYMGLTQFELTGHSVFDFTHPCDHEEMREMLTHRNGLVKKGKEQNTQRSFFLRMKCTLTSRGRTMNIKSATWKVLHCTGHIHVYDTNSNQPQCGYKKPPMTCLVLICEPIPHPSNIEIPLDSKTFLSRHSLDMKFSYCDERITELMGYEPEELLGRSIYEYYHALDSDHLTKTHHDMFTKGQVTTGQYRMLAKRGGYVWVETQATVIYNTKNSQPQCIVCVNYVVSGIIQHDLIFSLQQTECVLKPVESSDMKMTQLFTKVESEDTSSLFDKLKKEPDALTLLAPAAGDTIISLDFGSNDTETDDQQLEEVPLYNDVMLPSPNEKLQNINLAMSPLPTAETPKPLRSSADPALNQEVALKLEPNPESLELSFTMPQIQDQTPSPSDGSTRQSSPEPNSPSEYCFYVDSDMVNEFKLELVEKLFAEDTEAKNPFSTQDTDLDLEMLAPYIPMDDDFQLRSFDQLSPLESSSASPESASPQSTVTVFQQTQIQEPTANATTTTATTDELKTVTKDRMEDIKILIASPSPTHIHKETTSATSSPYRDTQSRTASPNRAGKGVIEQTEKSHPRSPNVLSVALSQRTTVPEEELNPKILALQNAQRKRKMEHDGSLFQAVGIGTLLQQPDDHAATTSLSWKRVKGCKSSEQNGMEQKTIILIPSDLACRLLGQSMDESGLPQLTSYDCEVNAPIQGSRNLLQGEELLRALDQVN

Test [6] is described as follows: ATG_PBREM_CIS: Attagene CIS-FACTORIAL HepG2 Assay for human Phenobarbital-responsive Enhancer Module (PBREM) (AID 2282955; active = hit-call score of the fitted dose curve at least 0.9, where 1 is the maximum; inactive = score below 0.9). The following applies: HepG2 PBREM cis-reporter, Attagene multiplexed transcription; actives raise or lower the signal. The essentials:
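Multiplexed cis-reporter readout in human hepatoma HepG2 cells; PBREM-regulated transcript quantified after 24 h exposure by fluorescent RT-PCR fragment analysis. Signal changes up or down fitted relative to DMSO.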

Test [7] is described as follows: ATG_M_06_TRANS: Attagene TRANS-FACTORIAL HepG2 Assay for M06 Transcription Factor (Internal Marker) (AID 2282983).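 Also: reporter transcript level by RT-PCR then capillary electrophoresis fluorescence.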 The following applies: HepG2 Attagene TRANS M06 internal marker reporter. In outline:
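Background control endpoint: reporter mRNA from transiently transfected HepG2 after 24 h dosing, detected by RT-PCR with capillary electrophoresis fluorescence. Analysed for gain versus DMSO.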

Test [8] is described as follows: ATG_M_32_TRANS: Attagene TRANS-FACTORIAL HepG2 Assay for M32 Transcription Factor (Internal Marker) (AID 2282984).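 Also: transcript level of a background control reporter unit measured by RT-PCR and capillary electrophoresis.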 Conditions: HepG2 Attagene TRANS M32 internal marker reporter. The essentials: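 After 24 h dosing of transfected HepG2 cells, total RNA was reverse-transcribed, reporter sequences PCR-amplified, 6-FAM labelled by primer extension and HpaI-digested before capillary electrophoresis. Signal increase over DMSO was fitted.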

Test [9] is described as follows: ATG_NFI_CIS: Attagene CIS-FACTORIAL HepG2 Assay for human Nuclear Factor I (NFI) (AID 2282989; active = hit-call score of the fitted dose curve at least 0.9, where 1 is the maximum; inactive = score below 0.9). The following applies: HepG2 cis-regulatory reporter, NFI response element transcription; actives raise or lower the signal. The essentials:
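Read-out: reporter mRNA via RT-PCR plus capillary electrophoresis with fluorescence detection. Transiently transfected HepG2 (endogenous TF activity on cis promoters), 24 h compound exposure; gain or loss of signal fitted against DMSO.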

For test [10], the target named is human Retinoid X Receptor beta (RXRb), RXRB (gene 6257) (UniProt P28702). In words: ATG_RXRb_TRANS: Attagene TRANS-FACTORIAL HepG2 Assay for human Retinoid X Receptor beta (RXRb) (AID 2283013). The essentials:
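Chimeric receptor-Gal4 activity was assessed in transiently transfected human HepG2 cells after 24 h exposure. Transcripts from GAL4-UAS reporters were quantified by fluorescent RT-PCR and capillary electrophoresis, with DMSO as negative control and baseline.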

Test [11] is described as follows: ATG_M_61_CIS: Attagene CIS-FACTORIAL HepG2 Assay for M61 Transcription Factor (Internal Marker) (AID 2282937; active = hit-call score of the fitted dose curve at least 0.9, where 1 is the maximum; inactive = score below 0.9). Conditions: HepG2 Attagene CIS-FACTORIAL M61 internal marker reporter; actives raise or lower the signal. The essentials: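 Multiplexed reporter mRNA assay, HepG2 human hepatoma cells, 24 h treatment. Signal: FAM-labelled, HpaI-digested RT-PCR fragments by CE. Fit: bidirectional, baseline DMSO.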

The target in test [12] is Peroxisome proliferator-activated receptor gamma (Homo sapiens) (UniProt P37231). In words: ATG_PPARg_TRANS: Attagene TRANS-FACTORIAL HepG2 Assay for human Peroxisome Proliferator-activated Receptor-gamma (PPARg) (AID 2283007). In outline:
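Chimeric NR-Gal4 transactivation is measured in transiently transfected HepG2 cells by reporter mRNA induction at 24 h. Detection uses RT-PCR with fluorescent labelling and capillary electrophoresis; DMSO defines baseline.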

In test [13] the target is Retinoic acid receptor RXR-alpha (Homo sapiens) (UniProt P19793). Nature of the test: ATG_RXRa_TRANS: Attagene TRANS-FACTORIAL HepG2 Assay for human Retinoid X Receptor alpha (RXRa) (AID 2283012). The essentials: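 Measures exogenous chimeric NR-GAL4 activity in transfected HepG2 liver cells after 24 h of dosing. Induced reporter mRNA was detected by RT-PCR with capillary electrophoresis, and gain of signal was analysed against DMSO.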
Chain of Retinoic acid receptor RXR-alpha (Homo sapiens) (P19793 whole entry, looked up, the tested form may be a part): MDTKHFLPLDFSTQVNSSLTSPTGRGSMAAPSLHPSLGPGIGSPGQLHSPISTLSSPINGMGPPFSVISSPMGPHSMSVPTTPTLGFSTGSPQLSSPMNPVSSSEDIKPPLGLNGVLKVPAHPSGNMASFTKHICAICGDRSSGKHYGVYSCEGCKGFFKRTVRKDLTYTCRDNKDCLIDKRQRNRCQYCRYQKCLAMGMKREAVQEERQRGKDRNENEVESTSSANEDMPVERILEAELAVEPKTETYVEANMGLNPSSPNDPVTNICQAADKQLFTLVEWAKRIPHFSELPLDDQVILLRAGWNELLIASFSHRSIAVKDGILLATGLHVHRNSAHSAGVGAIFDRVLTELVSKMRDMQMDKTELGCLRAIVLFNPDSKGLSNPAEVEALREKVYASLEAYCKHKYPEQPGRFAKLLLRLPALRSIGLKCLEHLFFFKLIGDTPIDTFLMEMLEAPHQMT

In test [14] the target is Cellular tumor antigen p53 (Homo sapiens) (UniProt P04637). Nature of the test: TOX21_p53_BLA_p2_ratio: Tox21 HCT-116 p53 Agonism Beta-lactamase Assay, Ratio, Phase 2 (AID 2283592). In outline: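 Plated HCT116 p53-bla cells (4000/well) received compound after 5 h, then 16 h at 37C/5% CO2. CCF4-AM added, 2 h RT. Ratio of 460 to 530 nm emission taken as the p53 reporter signal.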
Chain of Cellular tumor antigen p53 (Homo sapiens) (P04637 whole entry, looked up): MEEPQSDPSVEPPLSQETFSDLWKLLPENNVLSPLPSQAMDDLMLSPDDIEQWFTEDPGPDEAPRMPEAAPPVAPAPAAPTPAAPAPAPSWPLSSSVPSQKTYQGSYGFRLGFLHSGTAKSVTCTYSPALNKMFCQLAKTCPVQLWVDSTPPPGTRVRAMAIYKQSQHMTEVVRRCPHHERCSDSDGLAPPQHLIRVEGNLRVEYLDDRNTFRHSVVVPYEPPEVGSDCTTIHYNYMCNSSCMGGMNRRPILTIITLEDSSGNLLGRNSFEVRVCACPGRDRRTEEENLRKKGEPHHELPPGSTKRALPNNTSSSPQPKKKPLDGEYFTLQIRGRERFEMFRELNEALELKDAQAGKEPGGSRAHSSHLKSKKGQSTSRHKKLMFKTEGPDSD

Test [15] has the same target. In words: TOX21_p53_BLA_p5_ratio: Tox21 HCT-116 p53 Agonism Beta-lactamase Assay, Ratio, Phase 5 (AID 2283599). The essentials: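 HCT-116 cells carrying a p53-inducible beta-lactamase reporter were seeded at 4000 cells/well and dosed after 5 h with compound in DMSO (217-fold dilution). After 16 h at 37C, CCF4-AM substrate was added for 2 h, and the 460/530 nm emission ratio was scored as gain-of-signal versus DMSO.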

Test [16] in a line: TOX21_p53_BLA_p5_viability: Viability Assessment in the Tox21 HCT-116 p53 Agonism Beta-lactamase Assay, Phase 5 (AID 2283600). The essentials:
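Workflow: seed 4000 cells per well, wait 5 h, add compounds (DMSO, 217-fold dilution), incubate 16 h, load CCF4-AM 2 h, add CellTiter-Glo, read luminescence after 30 min.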

For test [17], the target named is Cellular tumor antigen p53 (Homo sapiens) (UniProt P04637). Nature of the test: TOX21_p53_BLA_p4_ratio: Tox21 HCT-116 p53 Agonism Beta-lactamase Assay, Ratio, Phase 4 (AID 2283601). The essentials:
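HCT116 cells carrying an inducible beta-lactamase reporter were plated at 4000 cells/well, rested 5 h, then exposed to compounds in DMSO (217-fold dilution) for 16 h at 37C. CCF4-AM substrate was loaded 2 h at room temperature; 460/530 nm emission ratio scored gain-of-signal versus DMSO.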

A short description of test [18]: ATG_PPRE_CIS: Attagene CIS-FACTORIAL HepG2 Assay for human Peroxisome Proliferator-activated Response Element (PPRE) (AID 2282958; active = hit-call score of the fitted dose curve at least 0.9, where 1 is the maximum; inactive = score below 0.9). The following applies: HepG2 PPRE cis-element reporter, Attagene transcription factor profiling; actives raise or lower the signal. In outline: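 DMSO served as negative control and baseline for bidirectional curve fitting. Signal came from PPRE-regulated reporter mRNA in HepG2 cells, measured 24 h post-dosing by RT-PCR, 6-FAM primer extension and capillary electrophoresis.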

Test [19] can be described thus: ACEA_ER_AUC_viability: ACEA Biosciences xCELLigence Real-Time Cell Analysis on Estrogen Receptor Agonism for Viability (AID 2283782).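 Also: hit means loss of impedance signal meaning reduced cell growth or viability.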 The essentials: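 Continuous-exposure impedance cell analysis uses T-47D cells in charcoal-stripped serum, eight 1:4 dilutions topping at 100 uM final, biological duplicate. Area under the growth curve at 80 h is fitted against DMSO baseline.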

Test [20] is described as follows: ATG_M_19_TRANS: Attagene TRANS-FACTORIAL HepG2 Assay for M19 Transcription Factor (Internal Marker) (AID 2282974). The following applies: HepG2 Attagene TRANS-FACTORIAL M19 internal marker reporter. The essentials:
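Multiplexed TRANS format: HepG2 liver cells bearing transient GAL4-UAS reporter units, chemical treatment 24 h, reporter transcripts quantified by RT-PCR plus capillary electrophoresis. DMSO defines baseline.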

Records with an inconclusive call do not appear. Activity calls are given as the source filed them. The calls were made as follows, unless noted: active = hit-call score of the fitted dose curve at least 0.9, where 1 is the maximum; inconclusive = response in the unintended direction; inactive = score below 0.9.

Chain of Peroxisome proliferator-activated receptor gamma (Homo sapiens) (P37231 whole entry, looked up, the tested form may be a part): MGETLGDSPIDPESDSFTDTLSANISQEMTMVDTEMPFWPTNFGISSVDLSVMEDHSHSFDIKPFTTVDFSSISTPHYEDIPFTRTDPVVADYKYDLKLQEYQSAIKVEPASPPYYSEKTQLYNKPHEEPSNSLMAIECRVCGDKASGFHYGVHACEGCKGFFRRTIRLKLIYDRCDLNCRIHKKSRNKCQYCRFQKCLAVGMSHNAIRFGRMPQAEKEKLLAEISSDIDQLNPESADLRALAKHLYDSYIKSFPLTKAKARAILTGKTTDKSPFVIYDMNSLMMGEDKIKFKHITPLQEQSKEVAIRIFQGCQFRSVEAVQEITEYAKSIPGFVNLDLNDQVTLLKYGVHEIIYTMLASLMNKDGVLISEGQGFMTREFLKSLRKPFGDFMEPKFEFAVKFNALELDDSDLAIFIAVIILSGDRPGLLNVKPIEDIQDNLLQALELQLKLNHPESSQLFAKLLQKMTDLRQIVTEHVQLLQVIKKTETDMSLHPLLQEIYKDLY
Chain of human Retinoid X Receptor beta (RXRb), RXRB (gene 6257) (P28702 whole entry, looked up, the tested form may be a part): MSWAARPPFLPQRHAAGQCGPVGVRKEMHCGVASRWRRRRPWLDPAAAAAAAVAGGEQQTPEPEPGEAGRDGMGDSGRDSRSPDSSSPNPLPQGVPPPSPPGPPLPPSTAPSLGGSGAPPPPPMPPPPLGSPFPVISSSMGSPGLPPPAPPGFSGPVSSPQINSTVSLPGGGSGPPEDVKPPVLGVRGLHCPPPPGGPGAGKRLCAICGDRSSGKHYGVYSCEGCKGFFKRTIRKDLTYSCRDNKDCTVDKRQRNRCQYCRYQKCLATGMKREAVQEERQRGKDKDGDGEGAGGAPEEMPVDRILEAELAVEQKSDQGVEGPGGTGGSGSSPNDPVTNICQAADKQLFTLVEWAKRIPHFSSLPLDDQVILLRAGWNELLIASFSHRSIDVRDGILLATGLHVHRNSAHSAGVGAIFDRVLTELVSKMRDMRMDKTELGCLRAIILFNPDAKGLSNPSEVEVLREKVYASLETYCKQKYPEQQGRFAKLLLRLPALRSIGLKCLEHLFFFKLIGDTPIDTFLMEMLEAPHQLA
Chain of Aryl hydrocarbon receptor (Homo sapiens) (P35869 whole entry, looked up): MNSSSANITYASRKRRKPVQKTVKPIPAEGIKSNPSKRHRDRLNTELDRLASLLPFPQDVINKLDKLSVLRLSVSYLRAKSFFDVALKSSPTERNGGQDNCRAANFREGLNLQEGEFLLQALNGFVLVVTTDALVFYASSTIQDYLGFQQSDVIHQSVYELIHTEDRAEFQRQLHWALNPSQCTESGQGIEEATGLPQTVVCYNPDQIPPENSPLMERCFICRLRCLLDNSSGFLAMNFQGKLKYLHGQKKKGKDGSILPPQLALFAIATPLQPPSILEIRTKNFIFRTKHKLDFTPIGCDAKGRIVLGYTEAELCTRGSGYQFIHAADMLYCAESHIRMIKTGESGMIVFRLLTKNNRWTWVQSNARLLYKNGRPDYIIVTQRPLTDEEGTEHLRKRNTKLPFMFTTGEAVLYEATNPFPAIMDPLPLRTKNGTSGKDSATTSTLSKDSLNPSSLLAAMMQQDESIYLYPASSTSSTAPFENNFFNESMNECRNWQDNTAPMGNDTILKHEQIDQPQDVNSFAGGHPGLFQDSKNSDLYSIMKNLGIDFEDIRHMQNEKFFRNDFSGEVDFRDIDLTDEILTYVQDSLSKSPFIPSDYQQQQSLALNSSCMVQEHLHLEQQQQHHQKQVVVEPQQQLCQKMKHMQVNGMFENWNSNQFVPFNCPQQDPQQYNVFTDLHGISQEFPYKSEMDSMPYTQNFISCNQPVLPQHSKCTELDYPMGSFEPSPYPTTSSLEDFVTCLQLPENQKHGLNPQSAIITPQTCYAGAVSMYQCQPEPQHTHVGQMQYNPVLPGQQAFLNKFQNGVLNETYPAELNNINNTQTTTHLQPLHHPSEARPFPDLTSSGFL

For the compound `ClCCCCCCCl`, the compound was classed as inactive in test [1], in test [2], in [3], in test [4], in [5] and in [6]. Further, the result in [7], in test [8], in test [9] and in [10] was inactive.
For `CN1C(=O)CCS(=O)(=O)C1c1ccc(Cl)cc1` (stereo not given), the compound was classed as inactive in [1], in test [2], in test [3], in test [11], in test [4] and in [7]. The outcome in test [8] and in test [9] was inactive.
For `Nc1ccccc1C(=O)OCCc1ccccc1`, the AC50 in [1] is 10 µM (active); in test [5] it was 31.9 µM (active); in [6], 21.3 µM (active); in test [12], 24.9 µM (active); in test [10] it was 33.4 µM (active). Further, the compound was called inactive in [2], in [3], in test [11], in [4], in test [7] and in test [8]. Moreover, the compound was called inactive in [9], in test [13], in test [14], in test [15], in test [16] and in test [17].
For `CC[N+](=O)[O-]`, the result in test [1], in test [2], in [3], in [11], in test [4] and in test [5] was inactive. In addition, the outcome in [6], in [18], in [7], in test [9], in test [12] and in test [10] was inactive. In addition, the result in test [14], in test [15], in test [16] and in test [17] was inactive.
As for `Nc1ccc([N+](=O)[O-])cc1N`, the AC50 is 24.7 µM (active) in test [1] and 50 µM (active) in [19]. Besides, the call in test [2], in test [3], in test [11], in test [5], in [18] and in test [7] was inactive. The result in test [8], in test [12], in test [13], in [10], in [14] and in [15] was inactive. For the same compound, the result in [16] and in test [17] was inactive.
Take `CC(Cc1ccc(C(C)(C)C)cc1)CN1C[C@@H](C)O[C@@H](C)C1` (stereo not given in full): the AC50 in test [1] is 33.4 µM (active); in test [2], 40.6 µM (active); in [6] it was 12.8 µM (active); in test [12] it was 21.7 µM (active); in test [19] it was 89.5 µM (active). Moreover, the result in [3], in test [11], in [4], in [5], in [18] and in test [20] was inactive. The outcome in test [7], in test [8], in test [9], in [13], in test [10] and in test [16] was inactive. Moreover, in test [17], the outcome was inactive.
Regarding `[Cl][Sb]([Cl])[Cl]`, the result in [1], in [3], in test [4], in test [5], in test [6] and in test [18] was inactive. The compound was called inactive in [7], in [9], in test [12], in test [14], in test [15] and in [16]. Besides, the result in [17] was inactive. Besides, the AC50 in [2] is 100 µM (active); in test [19], 87.8 µM (active).
`CCNCC`: the outcome in test [1], in test [2], in test [3], in test [11], in test [4] and in test [5] was inactive. In addition, the compound was called inactive in test [18], in test [20], in test [7], in [9], in test [12] and in test [13].
On to `Cc1ncc(C[n+]2csc(CCO)c2C)c(N)n1`, for which the outcome in test [1], in [2], in [3], in test [11], in test [6] and in [18] was inactive. Also, the compound was called inactive in test [20], in test [12], in [14], in test [15], in test [16] and in test [17]. Besides, the outcome in test [19] was inactive.
